Hits are enriched below; roughly 10% of the tested compounds scored in any of these assays.
SW480 rerep: A quantitative high throughput screen for small molecules that induce DNA re-replication in SW480 colon adenocarcinoma cells; SW480 DNA re-replication, Hoechst DNA content imaging, 48 h; Potency, µM (series often up to 46.1 µM), hits mostly activators; 340,000 compounds, 1.8% hits; note: nearly all actives have a fitted effect of over 55% in size
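Cells (250 per well) received 23 nL compound or DMSO by pin tool and were kept 48 hr at 37 C, 5% CO2. Nuclei were then stained with Hoechst for 40 min and scanned for DNA content.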
MCF10A rereplic: A quantitative high throughput screen for small molecules that induce DNA re-replication in MCF 10a normal breast cells | MCF 10A DNA re-replication, Hoechst nuclear intensity, 48 h | Potency, µM (series often up to 46.1 µM), usual class: activators | 350,000 compounds, 2.9% hits | AID 624296, 2012; note: nearly all actives have a fitted effect of over 50% in size
Gal4-VP16 FLuc: VP16 counterscreen qHTS for inhibitors of ROR gamma transcriptional activity; Drosophila S2 Gal4-VP16 UAS-luciferase, luminescence, 20 h; Potency, µM (top dose mostly 53.6 µM), most hits filed as inhibitors; 310,000 compounds, 3.5% hits; AID 2546, 2010;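 note: Gal4-VP16 expression switched on by copper sulfate through the metallothionein promoter; nearly all actives have a fitted effect of over 50% in size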
ELG1 repair inh: qHTS screen for small molecules that inhibit ELG1-dependent DNA repair in human embryonic kidney (HEK293T) cells expressing luciferase-tagged ELG1 | 330,000 compounds, 2.3% hits | Potency, µM (top dose mostly 46.1 µM), hits mostly inhibitors | HEK293T ELG1-luciferase reporter, luminescence, 16 h; DNA damage induced by 5-fluorouridine | AID 504467, 2011; note: nearly all actives have a fitted effect of over 55% in size
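Reporter activity after DNA damage by 5-fluorouridine is monitored. Compound-treated cells incubate 16 hr at 37 °C, then ONE-Glo is added for 30 min before luminescence reading.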
RORg inh: qHTS for inhibitors of ROR gamma transcriptional activity; Nuclear receptor ROR-gamma (Mus musculus), P51450; Drosophila S2 Gal4-RORgamma UAS-luciferase reporter, 20 h; Potency, µM (highest dose often 53.6 µM), most hits filed as inhibitors; 310,000 compounds, 5.4% hits; AID 2551, 2010; note: nearly all actives have a fitted effect of over 60% in size
Target sequence (P51450 whole entry, looked up, the tested form may be a part): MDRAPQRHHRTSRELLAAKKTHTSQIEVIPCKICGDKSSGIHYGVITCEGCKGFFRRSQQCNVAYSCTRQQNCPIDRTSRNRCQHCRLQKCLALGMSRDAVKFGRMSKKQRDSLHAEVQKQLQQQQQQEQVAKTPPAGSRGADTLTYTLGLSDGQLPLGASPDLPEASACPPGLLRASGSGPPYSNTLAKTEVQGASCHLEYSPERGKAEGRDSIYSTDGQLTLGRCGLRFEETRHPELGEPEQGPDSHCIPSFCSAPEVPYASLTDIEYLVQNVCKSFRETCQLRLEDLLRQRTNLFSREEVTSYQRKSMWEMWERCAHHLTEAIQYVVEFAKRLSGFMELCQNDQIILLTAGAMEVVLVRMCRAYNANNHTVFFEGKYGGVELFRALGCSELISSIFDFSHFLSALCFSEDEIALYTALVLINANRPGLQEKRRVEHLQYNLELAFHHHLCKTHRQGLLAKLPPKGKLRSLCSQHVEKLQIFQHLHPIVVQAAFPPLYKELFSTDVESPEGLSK
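Luminescence from a UAS-regulated Photinus luciferase reporter in stably transfected Drosophila Schneider cells is measured; decreased signal marks ROR gamma inhibition. Fusion expression is induced by 700 uM copper sulfate for 20 hr.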
Hits are given with their value; . = inactive; ? = inconclusive; / = no result given; [ ] = another dose, or the depositor's remark. Calls come from the whole dose curve; as a rule, active = well fitted curve in the direction sought with a large enough effect; inconclusive = small, poorly fitted or top-dose-only effect, or another doubt; inactive = no such curve, though single readings can be large; an effect the other way counts as inactive or inconclusive.

SMILES | SW480 rerep | MCF10A rereplic | Gal4-VP16 FLuc | ELG1 repair inh | RORg inh
O=C(CCn1c(=O)[nH]c2ccccc2c1=O)NCCSCc1ccccc1 | . | . | . | . | .
Cc1cc(/C=c2/sc3nc4ccccc4n3c2=O)c(C)n1-c1ccccn1 | . | ? | 0.25µM | ? | 0.1µM
O=[N+]([O-])c1ccc(N/N=C/c2ccc(OCc3cccc4ccccc34)cc2)nc1 | 21µM | ? | . | ? | .
Cc1nc2c(ccc3nc(NC(=O)C(c4ccccc4)c4ccccc4)sc32)s1 | . | 16µM | 5µM | ? | ?
CC(=O)c1sc(NC(=O)c2ccc(F)c(S(=O)(=O)N3CCOCC3)c2)nc1C | . | . | / | . | /
Cc1nc([N+](=O)[O-])c(Br)n1Cc1ccc(Cl)c(Cl)c1 | ? | 20.6µM | ? | ? | 7.08µM
CCN(CC)c1ccc(NC(=O)COc2ccc(C#N)cc2)cc1S(=O)(=O)Nc1ccc(OC)cc1 | . | . | . | . | .
CC(=O)NCCNc1cc(-c2ccccc2CN(C)C)ncn1 | / | / | . | / | .
CN(Cc1ccco1)Cc1ccc(O)c2ncccc12 | ? | . | / | ? | /
Cc1ccc(NC(=O)COC(=O)c2ccc(C)c(S(=O)(=O)N3CCOCC3)c2)cc1 | . | . | / | . | /
O=S1(=O)CCOCCCN1Cc1ccccc1 | . | . | . | . | .
Cc1cccc(N2CCN(C(=O)C3CCCN(S(=O)(=O)c4cnc[nH]4)C3)CC2C)c1 (centres undefined) | . | ? | . | 23µM | .
Oc1c(C(Nc2cccc(C(F)(F)F)c2)c2ccncc2)ccc2cccnc12 (centres undefined) | 12µM | ? | 5.6µM | ? | 4µM
Cc1ccc(C)c(NCc2n[nH]c(=S)n2-c2ccccc2)c1 | . | . | . | . | .
O=C(N/N=C/c1ccc(Br)o1)c1ccc2c(c1)OCCO2 | . | . | ? | ? | 11µM
COc1ccc(/C=C/C(=O)Nc2ccc(-c3nnc4n3CCCCC4)cc2)c(OC)c1 | . | . | . | 23µM | .[10 µM]
Cc1ccc(C(=O)N2CCN(Cc3ccc4c(c3)OCO4)CC2)cc1S(=O)(=O)N1CCOCC1 | . | . | . | . | .
COc1cc([C@@H]2OC[C@@H]3[C@H]2CO[C@@H]3c2ccc3c(c2)OCO3)ccc1O | . | ? | / | . | /
CCC(=O)Nc1nnc(-c2ccc(Cl)s2)o1 | . | . | 12.6µM | ? | 7.08µM
COC(=O)c1sccc1NC(=O)Nc1ccc(C)cc1C | . | . | ? | . | ?
CCOC(=O)COc1c(Cl)cc(C2NC(=S)NC(c3ccccc3)=C2C(C)=O)cc1OCC (centres undefined) | . | . | 3.2µM | ? | 3.5µM
COc1cc(/C=C2/SC(=S)N(CCC(=O)Nc3ccccc3)C2=O)cc(OC)c1OC | . | 20.6µM | . | ? | .
COc1cccc(Nc2nc(-c3sc(NC(=O)CC(C)C)nc3C)cs2)c1 | . | . | 18µM | ? | ?
O=C(CN1C(=O)NC2(CCOc3ccccc32)C1=O)c1cccs1 (centres undefined) | . | . | / | ? | /
Cc1csc2c(N3CCC(C(=O)O)CC3)ncnc12 | . | . | . | ? | .
SMILES | SW480 rerep | MCF10A rereplic | Gal4-VP16 FLuc | ELG1 repair inh | RORg inh
Cc1cccc(C)c1N/C=C/c1onc(C)c1[N+](=O)[O-] | . | . | . | / | .
CCOC(=O)c1c(NC(=O)c2ccccc2)sc2c1CCc1ccccc1-2 | ? | 20.6µM | . | . | .
COc1ccc(CCN2C(=O)C3C4C=CC(C5CC45)C3C2=O)cc1OC (centres undefined) | . | . | . | . | .
Cc1cccc(NC(=O)CSc2nc3ccc(N4C(=O)c5ccccc5C4=O)cc3s2)c1C | ? | 9.2µM | . | . | .
Cc1ccc(S(=O)(=O)/C=C\C#N)cc1 | / | / | 0.56µM | / | 0.63µM
Cc1ccc2c(C)c(C(=O)Nc3c(C)n(C)n(-c4ccccc4)c3=O)oc2c1C | . | . | . | ? | .
CS(=O)(=O)c1ccc2nc(NC(=O)c3ccccc3Br)sc2c1 | . | . | . | ? | .
CCCCCCCCCC(=O)N/N=C/c1ccc(C)s1 | ? | 16µM | . | ? | .
COc1cc(C2C3=C(COC3=O)Oc3cc4c(cc32)OCO4)ccc1O (centres undefined) | 1.8µM | ? | / | / | /
O=c1nc(/C=C/c2cccn2-c2ccc([N+](=O)[O-])cc2)cc(C(F)(F)F)[nH]1 | . | . | . | . | .
O=C(Nc1nnc(C2=COCCO2)o1)c1ccc(S(=O)(=O)N2CCOCC2)cc1 | . | . | . | . | 11µM
Cc1cc(C(=O)N/N=C/c2ccc(O)c([N+](=O)[O-])c2)n[nH]1 | . | . | . | ? | .
OCC1OCOC2C(CO)OCOC12 (centres undefined) | ? | . | / | / | /
C=C(C)CNC(=S)N/N=C/c1ccc(N2CCOCC2)cc1 | . | . | 5µM | . | 2µM
CS(=O)(=O)c1ccccc1C(=O)Nc1cccc(-c2nc3ccccc3o2)c1 | . | ? | . | . | .
Cc1c2c(n3c(nc4ccccc43)c1C#N)N(CCCN(C)C)CC2 | 9.2µM | 14.6µM | . | . | .
COc1ccc(NC(=S)NCc2cccs2)cc1OC | . | . | . | . | 13µM
O=C(N/N=C\c1ccc(-c2ccc([N+](=O)[O-])cc2)o1)c1ccc2c(c1)OCO2 | . | . | ? | . | .
CCN(C(=O)Cn1c(=O)n(-c2cc(OC)c(OC)c(OC)c2)c(=O)c2ccccc21)c1cccc(C)c1 | . | . | . | . | .
Cc1nc(SCC(=O)N2CCOCC2)c2c3c(sc2n1)CCC3 | . | . | / | 20.6µM | /
Cc1cc(C(=O)NC(=S)Nc2ccccc2N2CCOCC2)ccc1[N+](=O)[O-] | . | ? | 14.1µM | ? | 2.82µM
C=CCn1c2ccccc2c2nnc(SCCCn3c(=O)[nH]c4ccccc43)nc21 | .[9.22 µM] | 21µM | ? | ? | .
O=C(CSc1ccc(-c2nc3ccccc3[nH]2)cn1)N1CCN(C(=O)c2ccco2)CC1 | . | . | . | 16.4µM | .
CCN(CCCn1c(=S)[nH]c2ccc(N3CCOCC3)cc2c1=O)c1ccccc1 | ? | 18.4µM | ? | ? | 3.98µM
O=C(c1ccccc1F)N(Cc1nc2ccccc2c(=O)[nH]1)C1CCCC1 | . | . | 7.94µM | . | 2.82µM
SMILES | SW480 rerep | MCF10A rereplic | Gal4-VP16 FLuc | ELG1 repair inh | RORg inh
COc1ccc(/C=N/NC(=O)c2cccnc2)cc1CN1CCCc2ccccc21 | . | ? | . | . | 10µM
O=C(O)c1ccc(N/N=C/c2cc3ccccc3nc2Cl)cc1 | ? | 8.2µM | ? | ? | ?
O=C(Nc1ccc(NC(=O)c2ccco2)nc1)c1ccco1 | . | . | .[10 µM] | ? | 7.9µM
COc1ccc(C2=NOC(C(=O)NCc3ccccn3)C2)cc1OC (centres undefined) | . | . | . | . | .
O=C(CSc1n[nH]c(=O)n1Cc1ccccc1)Nc1ccc(F)c(F)c1F | . | . | ? | . | ?
Cc1nc2ccc(NC(=O)COc3ccccc3F)cc2s1 | . | . | . | ? | .

Screening results: PubChem, National Center for Advancing Translational Sciences (NCATS)
